# PubChem BioAssay AID588489 (Sanford-Burnham Center for Chemical Genomics, 2011)
# Out of some 360,000 compounds screened, about 1,300 (0.36%) were called active. Only a selection was taken, and actives are over-represented in it overall. A number with no mark means an inactive call. Rule as the data show it: active = inhibition above about 35% (passing the limit was not always enough); inactive = the rest.
# Target: Polyadenylate-binding protein 1 (Homo sapiens) (UniProt P11940)
# Test: inhibitors of PABP1 MLLE–PAM2 peptide binding, primary screen, biochemical, fluorescence polarization, FITC-PAM2, GST-MLLE (AID 588489);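 also: plate controls were DMSO wells with GST-MLLE for no effect and wells lacking GST-MLLE protein for full effect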
# Conditions: at 20 µM, active compounds read high
# Polyadenylate-binding protein 1 (Homo sapiens), sequence (P11940 whole entry, looked up): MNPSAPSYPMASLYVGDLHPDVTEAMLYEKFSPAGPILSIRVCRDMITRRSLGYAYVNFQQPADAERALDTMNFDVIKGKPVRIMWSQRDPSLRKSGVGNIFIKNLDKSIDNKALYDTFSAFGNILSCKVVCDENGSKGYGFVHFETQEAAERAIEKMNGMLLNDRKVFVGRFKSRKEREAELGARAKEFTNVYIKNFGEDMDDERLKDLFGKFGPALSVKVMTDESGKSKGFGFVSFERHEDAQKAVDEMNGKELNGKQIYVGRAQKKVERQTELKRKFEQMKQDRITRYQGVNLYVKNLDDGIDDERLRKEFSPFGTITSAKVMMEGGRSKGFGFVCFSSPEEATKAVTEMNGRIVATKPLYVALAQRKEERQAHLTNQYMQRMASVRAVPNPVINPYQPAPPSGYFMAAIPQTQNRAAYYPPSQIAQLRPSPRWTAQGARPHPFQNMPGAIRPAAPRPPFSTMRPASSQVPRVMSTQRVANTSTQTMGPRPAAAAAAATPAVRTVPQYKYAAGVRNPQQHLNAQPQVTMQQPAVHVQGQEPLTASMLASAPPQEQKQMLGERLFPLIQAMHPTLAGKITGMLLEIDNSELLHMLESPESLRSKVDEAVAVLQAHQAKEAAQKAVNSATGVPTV
row,Structure (SMILES),inhibition
1,O=C(CN1C(=O)c2ccc([N+](=O)[O-])cc2C1=O)Nc1nnc(C2CC2)s1,-18.6%
2,CN(C)S(=O)(=O)c1cccc(NC(=O)COC(=O)C2(c3ccccc3F)CCCC2)c1,4.77%
3,COc1ccc(C)cc1NC(=S)N1CCOCC1,-27.2%
4,CC1=C(C(=O)Nc2ccc(Cl)cc2)C(c2ccco2)NC(=O)N1 (configuration not stated),-4.08%
5,COc1ccccc1/C=C1\SC(=O)N(CCC(=O)N(C)C2CCS(=O)(=O)C2)C1=O (configuration not stated),15.8%
6,CC(C)(C)n1nc2c(c1NC(=O)c1cc3ccccc3o1)CSC2,47.2% (active)
7,Cc1nnc(SCC(=O)N2CCOCC2)[nH]c1=O,11.7%
8,Cc1ccc(C2=NN(C)c3nc4ccccc4n3C2)cc1,-3.04%
9,C=CC1=C(C(=O)O)N2C(=O)[C@@H](NC(=O)/C(=N/OCC(=O)O)c3csc(N)n3)[C@H]2SC1,30.8%
10,CCOc1ccccc1N1C(=O)CC(Sc2nccc(C)n2)C1=O (configuration not stated),20.7%
11,COc1ccccc1-n1c(SCC(=O)Nc2ccc(Cl)cc2)nc(O)c(Cc2ccccc2)c1=O,18.6%
12,COc1cccc(C2SCC(=O)N2c2cccc(C)c2)c1OC (configuration not stated),20.4%
13,CC1(C)C2CC=C(/C=N/NC(=O)c3ccc(Cl)cc3)C1C2 (configuration not stated),10.7%
14,COc1cc2c(cc1NC(=O)COC(=O)/C=C/c1ccccc1)oc1ccccc12,11%
15,Cc1cccc(NC(=O)CSc2nnc(NC(=O)CN3CCOCC3)s2)c1,-8.76%
16,COCCn1c(N)c(NCc2ccccc2)c(=O)[nH]c1=O,44.1% (active)
17,CCn1c(CNC(=O)c2ccc(OC)c(OC)c2)nnc1SCC(=O)Nc1ccccc1,-12%
18,Cc1cccc(CC(=O)N2CCN=C2SCc2ccc([N+](=O)[O-])cc2)c1,40.2% (active)
19,Nc1ccc2nc3c(=O)[nH]c(=S)[nH]c3nc2c1,177%
20,COc1ccc(-c2nc(CS(=O)CC(=O)NCc3ccccn3)c(C)o2)cc1 (configuration not stated),61.9% (active)
21,CCCCOC(=O)CNc1nnc(SCC(=O)OCC)[nH]c1=O,38.4% (active)

row,Structure (SMILES),inhibition
1,CC(NC(=S)Nc1ccc(OC(F)F)cc1)c1ccc(F)cc1 (configuration not stated),-13.4%
2,CC(=O)Nc1ccc(SCC(=O)Nc2ccccc2Oc2ccccc2)cc1,38.1% (active)
3,CC(=O)Nc1ccc(S(=O)(=O)N2CCN(c3ccc([N+](=O)[O-])c(NCCN4CCOCC4)c3)CC2)cc1,-9.63%
4,Cc1cc2cc(CNC(=O)c3ccc(S(=O)(=O)N4CCOCC4)cc3)ccc2[nH]1,45.1% (active)
5,O=S(=O)(Oc1ccccc1C(=S)N1CCOCC1)c1ccc(Cl)cc1,44.5% (active)
6,O=C(NCCC(=O)N1O[C@@H]2C=C[C@H]1C2)OCC1c2ccccc2-c2ccccc21,-4.15%
7,CCCCn1c(SCC(=O)NCCc2ccc(OC)c(OC)c2)nc2c1c(=O)n(C)c(=O)n2C,4.31%
8,O=C(NCCC1CCCCN1S(=O)(=O)c1ccccc1)C(=O)NCC1CCCO1 (configuration not stated),1.52%
9,COc1ccc(-c2cc(C3CCN(c4ncccc4[N+](=O)[O-])CC3)[nH]n2)cc1,6.76%
10,CCOC(=O)c1c(NC(=O)C2(C)Cc3ccccc3C(=O)O2)sc2c1CCCC2 (configuration not stated),38.6% (active)
11,CN(C(=O)CCN1C(=O)/C(=C/c2ccccc2F)SC1=S)C1CCS(=O)(=O)C1 (configuration not stated),47.2% (active)
12,O=C1c2ccccc2C(=O)N1CCc1nn[nH]n1,-10.4%
13,CCc1c(Nc2ccccc2C)nc(N)[nH]c1=O,-2.64%
14,CC(=O)Oc1ccc(N(C(C)=O)S(=O)(=O)c2ccc3ccccc3c2)cc1Br,-22.5%
15,CCOC(=O)c1cc2sccc2n1Cc1ccc(C#N)cc1,-2.73%
16,COc1ccc(/C=N/Nc2ncnc3sc4c(c23)CCCC4)cc1O,-12.9%
17,CCOC(=O)CNc1nc(Cl)nc(Nc2ccc(OC)cc2OC)n1,1.38%
18,COc1ccc(S(=O)(=O)N2CCSCC2)cc1,2.01%
19,CCC(=O)NNc1cc(=O)c2c(=O)n(C)c(=O)n(C)c2[nH]1,-6.2%
20,O=C1CCCC(O)=C1N=Nc1ccc2ncsc2c1,45.2% (active)
21,CC(C)(C)OC(=O)N/N=C/c1ccc(C(=O)O)cc1,-10.6%

row,Structure (SMILES),inhibition
1,CCOC(=O)C1=C(CSc2nnnn2C)N(C)C(=O)NC1c1ccccc1 (configuration not stated),-3.23%
2,CN(C(=O)CN1C(=O)S/C(=C\c2ccccc2F)C1=O)C1CCS(=O)(=O)C1 (configuration not stated),34%
3,CCOC(=O)N1CCN(C(c2cccnc2)c2ccc3cccnc3c2O)CC1 (configuration not stated),37.9% (active)
4,O=C(Cn1cnc2c(OCc3ccccc3)ncnc21)NCc1nc2ccccc2[nH]1,6.52%
5,COc1cc(/C=C/C(=O)OCC(=O)NCCCc2ccccc2)ccc1O,7.53%
6,CCOC(=O)N1CCN(C(=O)C2CCN(c3ncnc4c3sc3cccc(F)c34)CC2)CC1,-13.7%
7,Cn1nnc(NC(=S)NC(=O)c2ccccc2)n1,26.2%
8,CCOC(=O)CN1C(=O)C(O)(CC(=O)c2ccccn2)c2ccccc21 (configuration not stated),11.1%
9,COCC(C)N=CC1=C(O)CC(C)(C)CC1=O (configuration not stated),6.93%
10,Cc1ccccc1NC(=O)CSC1=NCCN1,16%
11,Cc1[nH]c(N)nc(=S)c1CCCNc1ccccc1,40.1% (active)
12,CC1(C(=O)Nc2cccc3cccnc23)CCN1C(=O)CCC1CCCC1 (configuration not stated),-9.79%
13,COC(=O)c1ccc(CNC(=O)c2ccc(S(=O)(=O)N3CCCCCC3)cc2)cc1,-6.55%
14,FC(F)(F)C1CCCN(c2nsc3ccccc23)C1 (configuration not stated),33.5%
15,Cc1ccc(C2CCN(C(=S)Nc3cccc(Cl)c3)C2)cc1 (configuration not stated),-122%
16,COc1ccc(NC(=O)c2c(C)oc3c2CCCC3)cc1,6.57%
17,O=S(=O)(NC(=S)Nc1ccccc1)c1ccc(F)cc1,33.4%
18,CCOC(=O)C1CCCN(S(=O)(=O)c2ccc3c(c2)C(C)(C)C(=O)N3C)C1 (configuration not stated),0.52%
19,CCOC(=O)CNC(=O)CSc1nc2cccnc2n1CC,0.93%
20,Cc1ccccc1NC(=O)N1CCCC1C(=O)NCc1ccccc1 (configuration not stated),-5.08%
